Inconclusive results are not listed. A call without a number means that no potency is given here. Values without a mark were called inactive. Activity calls are given as the source filed them. Calls come from the whole dose curve; as a rule, active = well fitted curve in the direction sought with a large enough effect; inconclusive = small, poorly fitted or top-dose-only effect, or another doubt; inactive = no such curve, though single readings can be large; an effect the other way counts as inactive or inconclusive.
How the values were obtained:
[1] = biological target: Rap guanine nucleotide exchange factor 3 (Homo sapiens) (UniProt O95398); test: Confirmatory qHTS for antagonist of cAMP-regulated guanine nucleotide exchange factor 3 (EPAC1) (AID 1645880); note: nearly all actives have a fitted effect of over 55% in size; note: potency is the fitted concentration of half-maximal effect
Summary of the method: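 Released BODIPY-GDP fluoresces less than Rap1-bound BODIPY-GDP; the signal is followed at 480/540 nm at 5-min intervals over 30 min, after 5 min at room temperature. Reactions contain 100 nM EPAC1, 250 nM RAP1B-BODIPY-GDP and 50 uM GDP; results are normalized to ATA and DMSO.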

[2] = biological target: Rap guanine nucleotide exchange factor 3 (Homo sapiens) (UniProt O95398); test: Confirmatory qHTS for agonist of cAMP-regulated guanine nucleotide exchange factor 3 (EPAC1) (AID 1645881); note: nearly all actives have a fitted effect of over 75% in size; note: potency is the fitted concentration of half-maximal effect;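 for activation: EPAC1 catalysed release of BODIPY-GDP from Rap1B seen as fluorescence loss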
[3] = biological target: Rap guanine nucleotide exchange factor 4 (Homo sapiens) (UniProt Q8WZA2); test: Confirmatory qHTS for agonist of cAMP-regulated guanine nucleotide exchange factor 4 (EPAC2) (AID 1645884);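 note: nucleotide exchange releases bodipy-GDP from Rap1 and this lowers its fluorescence; nearly all actives have a fitted effect of over 65% in size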; note: potency is the fitted concentration of half-maximal effect
[4] = biological target: Rap guanine nucleotide exchange factor 4 (Homo sapiens) (UniProt Q8WZA2); test: Confirmatory qHTS for antagonist of cAMP-regulated guanine nucleotide exchange factor 4 (EPAC2) (AID 1645885); note: nearly all actives have a fitted effect of over 25% in size; note: potency is the fitted concentration of half-maximal effect
[5] = biological target: Rap guanine nucleotide exchange factor 3 (Homo sapiens) (UniProt O95398); test: Counterscreen qHTS for antagonist of cAMP-regulated guanine nucleotide exchange factor 3 (EPAC1) (AID 1645888)
Summary of the method: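 Rap1B–BODIPY-GDP (250 nM) with 50 uM GDP; compounds pin-transferred to 9.74 nM–152 uM final (activator) or from 7.32 nM upwards (inhibitor). Fluorescence Ex/Em 480/540 nm read at 5 and 30 min, then after adding cAMP or buffer, at room temperature.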

Rap guanine nucleotide exchange factor 3 (Homo sapiens), sequence (O95398 whole entry, looked up): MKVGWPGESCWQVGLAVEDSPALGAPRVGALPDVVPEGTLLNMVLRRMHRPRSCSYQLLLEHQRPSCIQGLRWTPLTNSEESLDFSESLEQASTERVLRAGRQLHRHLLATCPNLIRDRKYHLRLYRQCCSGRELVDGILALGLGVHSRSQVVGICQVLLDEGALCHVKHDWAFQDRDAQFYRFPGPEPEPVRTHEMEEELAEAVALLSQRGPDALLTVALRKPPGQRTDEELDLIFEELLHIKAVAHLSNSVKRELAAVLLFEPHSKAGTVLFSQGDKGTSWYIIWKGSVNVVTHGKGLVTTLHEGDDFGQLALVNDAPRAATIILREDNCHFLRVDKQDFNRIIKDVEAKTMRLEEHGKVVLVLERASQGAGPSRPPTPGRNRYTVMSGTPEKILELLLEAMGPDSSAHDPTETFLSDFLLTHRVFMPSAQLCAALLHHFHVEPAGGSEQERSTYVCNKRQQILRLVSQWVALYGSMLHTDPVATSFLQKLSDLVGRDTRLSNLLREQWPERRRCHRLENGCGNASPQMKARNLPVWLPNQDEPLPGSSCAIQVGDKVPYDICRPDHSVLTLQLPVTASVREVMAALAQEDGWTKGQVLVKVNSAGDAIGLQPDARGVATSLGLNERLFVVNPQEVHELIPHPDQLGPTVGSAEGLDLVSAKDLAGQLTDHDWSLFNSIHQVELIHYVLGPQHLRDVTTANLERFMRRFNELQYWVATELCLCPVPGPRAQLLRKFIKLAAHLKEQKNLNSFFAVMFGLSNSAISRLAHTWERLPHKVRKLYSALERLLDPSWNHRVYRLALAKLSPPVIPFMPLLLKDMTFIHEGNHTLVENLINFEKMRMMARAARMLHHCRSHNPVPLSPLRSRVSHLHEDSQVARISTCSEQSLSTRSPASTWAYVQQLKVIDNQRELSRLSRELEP
Rap guanine nucleotide exchange factor 4 (Homo sapiens), sequence (Q8WZA2 whole entry, looked up): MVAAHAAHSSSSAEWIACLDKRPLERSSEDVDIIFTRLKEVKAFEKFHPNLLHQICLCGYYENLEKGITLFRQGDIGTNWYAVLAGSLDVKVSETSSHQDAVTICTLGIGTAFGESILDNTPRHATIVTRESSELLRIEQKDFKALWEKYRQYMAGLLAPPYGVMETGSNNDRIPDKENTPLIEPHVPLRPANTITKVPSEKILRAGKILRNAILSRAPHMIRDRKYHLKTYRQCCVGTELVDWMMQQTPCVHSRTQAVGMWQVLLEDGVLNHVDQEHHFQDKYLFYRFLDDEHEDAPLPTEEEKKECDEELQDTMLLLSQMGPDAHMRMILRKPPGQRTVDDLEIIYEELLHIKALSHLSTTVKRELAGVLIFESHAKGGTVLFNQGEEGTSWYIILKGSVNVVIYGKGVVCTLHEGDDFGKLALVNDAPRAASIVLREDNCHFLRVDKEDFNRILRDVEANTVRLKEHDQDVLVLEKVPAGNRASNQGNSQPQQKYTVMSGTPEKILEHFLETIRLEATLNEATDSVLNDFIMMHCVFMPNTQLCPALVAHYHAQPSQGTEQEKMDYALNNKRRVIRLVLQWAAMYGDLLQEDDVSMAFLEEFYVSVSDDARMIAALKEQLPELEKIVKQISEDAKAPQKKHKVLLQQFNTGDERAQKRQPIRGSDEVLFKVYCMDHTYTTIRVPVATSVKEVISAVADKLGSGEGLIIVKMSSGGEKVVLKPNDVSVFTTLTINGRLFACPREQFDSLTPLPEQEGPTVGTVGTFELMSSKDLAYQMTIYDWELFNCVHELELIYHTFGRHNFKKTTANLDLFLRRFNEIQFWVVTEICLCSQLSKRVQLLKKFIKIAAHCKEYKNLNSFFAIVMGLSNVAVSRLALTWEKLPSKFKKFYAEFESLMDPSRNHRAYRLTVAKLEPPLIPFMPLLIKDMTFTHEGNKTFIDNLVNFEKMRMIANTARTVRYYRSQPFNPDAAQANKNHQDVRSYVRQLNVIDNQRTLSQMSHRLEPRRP

With `Cc1nn(-c2ccccc2)c(N2CCCC2)c1/C=C1\N=C(c2ccc(OC(C)C)cc2)OC1=O` the Potency [1] was “inactive”, the Potency [2] was “inactive” and the Potency [3] was “inactive”. For the same compound, the Potency [4] was “inactive” and the Potency [5] was “inactive”.

`CCOc1cc(/C=C2\C(=N)N3N=C(S(C)(=O)=O)SC3=NC2=O)ccc1OCCOc1cccc(OC)c1` was tested, and the Potency [1] was 19 µM (active), the Potency [2] was “inactive” and the Potency [3] was “inactive”. For the same compound, the Potency [4] was “inactive” and the Potency [5] was “inactive”.

For `CC(=O)N(C(C)=O)N1C(=O)c2cccc3c(N4CCOCC4)ccc(c23)C1=O`, the Potency [1] was “inactive”, the Potency [2] was “inactive” and the activation [3] was 18.1% [at 17.1 µM, percent relative to cAMP agonist control]. The Potency [4] was “inactive” and the activity change, negative = inhibition [5] was 16.3% [at 30.8 µM].

For `CC(C)CC1C(=O)N(Cc2cn(CCC3OCCO3)nn2)CCS(=O)(=O)N1Cc1ccc(-c2ccc(F)cc2)cc1` (stereo not given), the Potency [1] was “inactive”, the Potency [2] was “inactive” and the activation [3] was 7.64% [at 17.1 µM, percent relative to cAMP agonist control]. The Potency [4] was 4.26 µM (active) and the activity change, negative = inhibition [5] was -16% [at 30.8 µM].

`COc1ccc(S(=O)(=O)N2CCOC23CCN(S(=O)(=O)c2ccc(F)cc2C)CC3)cc1` was tested, and the Potency [1] was “inactive”, the Potency [2] was “inactive” and the Potency [3] was “inactive”. For the same compound, the Potency [4] was “inactive” and the Potency [5] was “inactive”.

`CC(=NNC(=O)c1ccccc1N)c1ccccc1O` was tested, and the Potency [1] was 2.51 µM (active), the Potency [2] was “inactive” and the activation [3] was 0.484% [at 17.1 µM, percent relative to cAMP agonist control]. The Potency [4] was “inactive” and the activity change, negative = inhibition [5] was -1.34% [at 30.8 µM].

With `COc1cccc(C2=NN(C(=O)c3ccco3)C(O)(C(F)(F)F)C2)c1` (stereo not given) the Potency [1] was “inactive”, the Potency [2] was “inactive” and the activation [3] was 1.71% [at 17.1 µM, percent relative to cAMP agonist control]. The Potency [4] was “inactive” and the activity change, negative = inhibition [5] was -10.8% [at 30.8 µM].

In the case of `NC(=O)c1cc2ccccc2o/c1=N\NC(=O)c1ccncc1`, the Potency [1] is reported as “inactive”, the Potency [2] is reported as “inactive” and the activation [3] is reported as 1.92% [at 17.1 µM, percent relative to cAMP agonist control]. For the same compound, the Potency [4] was “inactive” and the activity change, negative = inhibition [5] was -2.29% [at 30.8 µM].

In the case of `Cc1c(Cl)cccc1NC(=O)CN(CCc1ccccc1)S(=O)(=O)c1ccccc1`, the Potency [1] is reported as “inactive”, the Potency [2] is reported as “inactive” and the Potency [3] is reported as “inactive”. For the same compound, the Potency [4] was “inactive” and the Potency [5] was “inactive”.

In the case of `Cc1ccc(Sc2ccc(S(=O)(=O)Nc3ccc(C(=O)O)cc3)cc2)cc1C`, the Potency [1] is reported as 67.5 µM (active), the Potency [2] is reported as “inactive” and the Potency [3] is reported as “inactive”. The Potency [4] was “inactive” and the Potency [5] was “inactive”.

With `CN1OC[C@@H]2CN(C(=O)CCc3ccccc3)[C@H](c3cccc(-c4ccc(C#N)cc4)c3)C[C@@H]21` the Potency [1] was “inactive”, the Potency [2] was “inactive” and the Potency [3] was “inactive”. The Potency [4] was “inactive” and the Potency [5] was “inactive”.

`O=C(/C=C/c1ccc(Cl)cc1)Nc1nccs1` was tested, and the Potency [1] was “inactive”, the Potency [2] was “inactive” and the activation [3] was 2.3% [at 17.1 µM, percent relative to cAMP agonist control]. For the same compound, the Potency [4] was “inactive” and the activity change, negative = inhibition [5] was -6.03% [at 30.8 µM].

`Cc1nn(CSc2c(F)c(F)c(F)c(F)c2F)c(C)c1[N+](=O)[O-]` was tested, and the Potency [1] was “inactive”, the Potency [2] was “inactive” and the activation [3] was 0.798% [at 17.1 µM, percent relative to cAMP agonist control]. For the same compound, the Potency [4] was “inactive” and the activity change, negative = inhibition [5] was -18.4% [at 30.8 µM].

In the case of `CC(C)Cc1csc(NC(=O)c2ccc(Cl)cc2)c1C(=O)O`, the Potency [1] is reported as “inactive”, the Potency [2] is reported as “inactive” and the activation [3] is reported as 0% [at 17.1 µM, percent relative to cAMP agonist control]. For the same compound, the Potency [4] was “inactive” and the activity change, negative = inhibition [5] was -11.2% [at 30.8 µM].

For `COc1ccc(S(=O)(=O)N2C(=O)/C(=C3\SC(N)=NC3=O)c3ccccc32)cc1`, the Potency [1] was “inactive”, the Potency [2] was “inactive” and the Potency [3] was “inactive”. For the same compound, the Potency [4] was “inactive” and the Potency [5] was “inactive”.

`CCOc1ccc(S(=O)(=O)n2ccc(C)n2)c2ccccc12` was tested, and the Potency [1] was “inactive”, the Potency [2] was “inactive” and the Potency [3] was “inactive”. For the same compound, the Potency [4] was “inactive” and the Potency [5] was “inactive”.

With `COc1cc(C)cc(C(=O)C=Cc2ccccc2)c1O` the Potency [1] was “inactive”, the Potency [2] was “inactive” and the activation [3] was 3.76% [at 17.1 µM, percent relative to cAMP agonist control]. The Potency [4] was “inactive” and the activity change, negative = inhibition [5] was 12.7% [at 30.8 µM].

For `COc1ccc(Cl)cc1N(C)C(=O)Cc1noc2ccc(C)cc12`, the Potency [1] was “inactive”, the Potency [2] was “inactive” and the Potency [3] was “inactive”. For the same compound, the Potency [4] was “inactive” and the Potency [5] was “inactive”.

With `Cc1ccc(/C=C2\SC(=S)N(NS(=O)(=O)c3ccc(C)cc3)C2=O)cc1` the Potency [1] was 39.8 µM (active), the Potency [2] was “inactive” and the activation [3] was 11.9% [at 17.1 µM, percent relative to cAMP agonist control]. The Potency [4] was “inactive” and the activity change, negative = inhibition [5] was -10.4% [at 30.8 µM].

In the case of `CCCc1cc(C(=O)Nc2ccccc2SC)no1`, the Potency [1] is reported as “inactive”, the Potency [2] is reported as “inactive” and the Potency [3] is reported as “inactive”. For the same compound, the Potency [4] was “inactive” and the Potency [5] was “inactive”.

With `CCCC(C(=O)Nc1ccc(C)c(S(=O)(=O)N2CCOCC2)c1)c1ccccc1` (stereo not given) the Potency [1] was “inactive”, the Potency [2] was “inactive” and the activation [3] was 4.3% [at 17.1 µM, percent relative to cAMP agonist control]. The Potency [4] was “inactive” and the activity change, negative = inhibition [5] was -29.6% [at 30.8 µM].

For `COc1ccc(OC)c(/C=C2\N=C(c3ccccc3)OC2=O)c1`, the Potency [1] was “inactive”, the Potency [2] was “inactive” and the Potency [3] was “inactive”. The Potency [4] was “inactive” and the Potency [5] was “inactive”.

`COc1cc(/C=C/CNC[C@H]2O[C@@H](n3cnc4c(=O)[nH]c(N)nc43)[C@H](O)[C@@H]2O)ccc1O` was tested, and the Potency [1] was “inactive”, the Potency [2] was “inactive” and the Potency [3] was “inactive”. For the same compound, the Potency [4] was “inactive” and the Potency [5] was “inactive”.

For `CC1(C(=O)NS(=O)(=O)c2ccc(Cl)s2)CCN1C(=O)c1ccc(C2CCCCC2)cc1` (stereo not given), the Potency [1] was 79.4 µM (active), the Potency [2] was “inactive” and the activation [3] was 6.57% [at 17.1 µM, percent relative to cAMP agonist control]. The Potency [4] was “inactive” and the activity change, negative = inhibition [5] was -3.31% [at 30.8 µM].

With `Cc1ccc(C)c(N(C)C(=O)c2cn(C)c(=O)c3ccccc23)c1` the Potency [1] was “inactive”, the Potency [2] was “inactive” and the Potency [3] was “inactive”. For the same compound, the Potency [4] was “inactive” and the Potency [5] was “inactive”.

For `CCOC(=O)c1cccc(NC(=O)N2CCC(CN3CCCCCC3)CC2)c1`, the Potency [1] was “inactive”, the Potency [2] was “inactive” and the Potency [3] was “inactive”. For the same compound, the outcome [4] was “inactive [at 12.7 µM]” and the Potency [5] was “inactive”.

With `COc1ccc2c(c1)CC/C(=C\Nc1ccc3c(c1)OCO3)C2=O` the Potency [1] was “inactive”, the Potency [2] was 112 µM (active) and the Potency [3] was 100 µM (active). For the same compound, the Potency [4] was “inactive” and the Potency [5] was “inactive”.

With `CCOC(=O)c1ccccc1NC(=O)c1c(-c2ccccc2)noc1C` the Potency [1] was “inactive”, the Potency [2] was “inactive” and the Potency [3] was “inactive”. The Potency [4] was “inactive” and the Potency [5] was “inactive”.

`CCOc1ccccc1NC1c2ccccc2C(=O)N1Cc1ccco1` (stereo not given) was tested, and the Potency [1] was “inactive”, the Potency [2] was “inactive” and the Potency [3] was “inactive”. The Potency [4] was “inactive” and the Potency [5] was “inactive”.

In the case of `COc1ccc(-c2cc(C(F)F)n3ncc(C(=O)N4CCc5ccccc54)c3n2)cc1`, the Potency [1] is reported as “inactive”, the Potency [2] is reported as “inactive” and the Potency [3] is reported as “inactive”. For the same compound, the Potency [4] was “inactive” and the Potency [5] was “inactive”.

In the case of `COc1ccc(NC(=O)c2c(-c3ccccc3)c(-c3ccccc3)nn(C)c2=O)cc1OC`, the Potency [1] is reported as “inactive”, the Potency [2] is reported as “inactive” and the Potency [3] is reported as “inactive”. The Potency [4] was “inactive” and the Potency [5] was “inactive”.

In the case of `C[C@@H](c1ccccc1)N1Cc2ccccc2Oc2cc(Br)ccc2S1(=O)=O`, the Potency [1] is reported as “inactive”, the Potency [2] is reported as “inactive” and the Potency [3] is reported as “inactive”. For the same compound, the Potency [4] was 2.69 µM (active) and the Potency [5] was “inactive”.

`Cc1cccc(Cn2c(SCc3ccc(C(=O)N4CCCCCC4)cc3)nc3ccncc32)c1` was tested, and the Potency [1] was “inactive”, the Potency [2] was “inactive” and the Potency [3] was “inactive”. The Potency [4] was “inactive” and the Potency [5] was “inactive”.

With `CC(CCc1ccccc1)NC(=O)C1CCN(C(=O)c2sccc2-n2cccc2)CC1` (stereo not given) the Potency [1] was “inactive”, the Potency [2] was “inactive” and the Potency [3] was “inactive”. For the same compound, the Potency [4] was “inactive” and the Potency [5] was “inactive”.

For `Cc1ccc(S(=O)(=O)N(C)C)cc1NC(=O)CSc1nc2ncc(Cl)cc2[nH]1`, the Potency [1] was “inactive”, the Potency [2] was “inactive” and the Potency [3] was “inactive”. The outcome [4] was “inactive [at 12.7 µM]” and the Potency [5] was “inactive”.

In the case of `CCCOC(=O)c1c(-c2ccccc2)c(-c2ccccc2)nn(C)c1=O`, the Potency [1] is reported as “inactive”, the Potency [2] is reported as “inactive” and the Potency [3] is reported as “inactive”. The Potency [4] was “inactive” and the Potency [5] was “inactive”.

In the case of `COc1ccc(NS(=O)(=O)c2ccc3[nH]c4c(c3c2)CCCCCC4)cc1`, the Potency [1] is reported as “inactive”, the Potency [2] is reported as “inactive” and the Potency [3] is reported as “inactive”. For the same compound, the outcome [4] was “inactive [at 12.7 µM]” and the Potency [5] was “inactive”.

In the case of `COc1ccc(-c2onc3ccc(C(C)=O)cc23)cc1`, the Potency [1] is reported as “inactive”, the Potency [2] is reported as 79.4 µM (active) and the Potency [3] is reported as 79.4 µM (active). For the same compound, the Potency [4] was 19 µM (active) and the Potency [5] was “inactive”.

— PubChem BioAssay (NCATS)
